RORg inh: ROR gamma (mouse) transcription inhibition | Drosophila S2 Gal4-RORgamma UAS-luciferase reporter, 20 h | Potency, µM (series often up to 53.6 µM), for inactives: top-dose activity change, negative = inhibition, hits mostly inhibitors | hit rate 5.4% among 310,000 | P51450; further: on the % scale 0 is the no-effect control and ±100 the full control effect; nearly all actives have a fitted effect of over 60% in size
Target sequence (P51450 whole entry, looked up, the tested form may be a part): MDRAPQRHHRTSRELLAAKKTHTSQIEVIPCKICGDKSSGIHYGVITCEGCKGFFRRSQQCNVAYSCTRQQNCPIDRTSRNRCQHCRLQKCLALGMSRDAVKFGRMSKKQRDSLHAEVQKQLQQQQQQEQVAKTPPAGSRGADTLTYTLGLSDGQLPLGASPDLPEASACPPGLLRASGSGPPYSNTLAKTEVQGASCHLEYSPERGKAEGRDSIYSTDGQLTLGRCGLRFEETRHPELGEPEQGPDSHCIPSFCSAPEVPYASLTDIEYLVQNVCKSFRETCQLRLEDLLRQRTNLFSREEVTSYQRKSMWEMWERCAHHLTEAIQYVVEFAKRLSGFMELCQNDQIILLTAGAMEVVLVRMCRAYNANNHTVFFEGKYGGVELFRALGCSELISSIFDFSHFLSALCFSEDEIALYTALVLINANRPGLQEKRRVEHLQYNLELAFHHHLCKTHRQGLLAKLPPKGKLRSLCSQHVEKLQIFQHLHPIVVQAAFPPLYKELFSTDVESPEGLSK
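Read-out: Photinus luciferase luminescence; inhibitors lower reporter signal. Insect Schneider cells with Gal4-ROR gamma fusion under metallothionein promoter, UAS reporter; 700 uM final copper sulfate induction, 20 hr, ambient temperature.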
KB-V1 cytotox: kills drug-selected multidrug resistant KB-V1 cells; KB-V1 MDR cells viability, CellTiter-Glo, 72 h; hit rate 3.4% among 400,000; Potency, µM (top dose mostly 46.1 µM), usual class: cytotoxic; further: on the % scale 0 is the no-effect control and ±100 the full control effect; nearly all actives have a fitted effect of over 60% in size
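Cytotoxicity via CellTiter-Glo luminescence after 72 h compound exposure at 37 degrees C. Cells: drug-selected KB-V1 line, DMEM phenol-red free plus 10% FBS. Compounds tested at multiple concentrations; normalized data fitted to concentration-effect curves.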
KB-3-1 tox: kills parental KB-3-1 adenocarcinoma cells. hit rate 1.4% among 400,000. Potency, µM (series often up to 46.1 µM), actives largely listed as cytotoxic. KB-3-1 viability, CellTiter-Glo ATP luminescence, 72 h. AID 1347075; further: on the % scale 0 is the no-effect control and ±100 the full control effect; nearly all actives have a fitted effect of over 60% in size
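Luminescent ATP read-out (CellTiter-Glo) measures survival of drug-naive KB-3-1 cells after 72 h compound exposure at 37 °C. Titration series was screened from lowest to highest concentration, with DMSO vehicle plates as background controls.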
SW480 rereplic: inducers of DNA re-replication in SW480 colon cancer cells | SW480 DNA re-replication, Hoechst DNA content imaging, 48 h | Potency, µM (highest dose often 46.1 µM), for the others: at the highest dose re-replication activation, most hits filed as activators | hit rate 1.8% among 340,000; further: % of control where 0% means no effect; nearly all actives have a fitted effect of over 55% in size
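Readout is total intensity of Hoechst-stained nuclei, excited at 405 nm and collected at 500-530 nm. Compound treatment lasted 48 hr at 37 C in 5% CO2 before staining.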
VP16 counter: inhibits Gal4-VP16 luciferase reporter, ROR gamma counter-screen | Drosophila S2 Gal4-VP16 UAS-luciferase, luminescence, 20 h | Potency, µM (series often up to 53.6 µM), for the others: top-dose activity, negative = inhibition, actives largely listed as inhibitors | hit rate 3.5% among 310,000 | AID 2546;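 further: Gal4-VP16 expression switched on by copper sulfate through the metallothionein promoter; on the % scale 0 is the no-effect control and ±100 the full control effect; nearly all actives have a fitted effect of over 50% in size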
MCF10A rereplic: DNA re-replication induction in MCF 10a cells; Potency, µM (series often up to 46.1 µM), for the others: at the highest dose activity, positive = re-replication, most hits filed as activators; hit rate 2.9% among 350,000; MCF 10A DNA re-replication, Hoechst nuclear intensity, 48 h; further: % of control where 0% means no effect; nearly all actives have a fitted effect of over 50% in size
Active calls of the source: *; i = inactive; ? = inconclusive; · = no result shown; [ ] = another dose, or the depositor's remark. An excerpt weighted towards active compounds, which were near 10% of everything screened. The call rests on the fitted dose curve; in most records, active means well fitted curve in the direction sought with a large enough effect; inconclusive means small, poorly fitted or top-dose-only effect, or another doubt; inactive means no such curve, though single readings can be large; an effect the other way counts as inactive or inconclusive. Potency means the concentration at half of the fitted maximal effect.

SMILES	RORg inh	KB-V1 cytotox	KB-3-1 tox	SW480 rereplic	VP16 counter	MCF10A rereplic
CCCCOc1ccc(S(=O)(=O)NNC(=O)C2Cc3c(ccc4ccccc34)O2)cc1 (stereo unspecified)	-21.9%	i	i	?	?	20.6µM*
O=C(Cn1c(=O)n(CCc2ccccc2)c(=O)c2cccnc21)Nc1ccc(F)cc1	·	i	?	·	·	·
CC(C)C[C@H](NC(=O)c1[nH]cnc1C(=O)N[C@H](C)c1ccccc1)C(=O)OCc1ccccc1	6.31µM*	?	i	1.3%	5.01µM*	?
O=C(c1ccco1)N1CCC2(CC1)CN(c1ccccc1)C2	47.5%	·	·	·	-9.1%	·
CC(C#N)Sc1ncnc2sc3c(c12)CCC3 (stereo unspecified)	34.6%	?	i	5.4%	2.2%	?
O=C(O)c1cc([N+](=O)[O-])ccc1N1CCC(Cc2ccccc2)CC1	11.0%	i	i	-44.5%	2.3%	-5.7%
CCC(C)Nc1ccc(NC(C)CC)cc1 (stereo unspecified)	?	?	?	29.9%	?	2.59µM*
CCOc1c2c(c(-c3ccc4c(c3)OCO4)c3cc(OC)c(OC)cc13)C(=O)OC2	·	?	1.3µM*	·	·	·
COc1ccc(OC)c(-c2nnc3n(Cc4ccc(C)cc4)c(=O)c4ccccc4n23)c1	·	i	i	·	·	·
Cc1ccc2nc(-c3ccc(F)cc3)nc(SCC(=O)NCC3CCCO3)c2c1 (stereo unspecified)	-8.6%	i	?	-1.8%	-2.1%	0.1%
CC1CN(C(=S)NC(=O)c2cccc([N+](=O)[O-])c2)CC(C)O1 (stereo unspecified)	0.501µM*	i	i	-9.7%	1.26µM*	1.5%
C[C@@H]1CN([C@@H](C)CO)C(=O)CCCn2nncc2CO[C@H]1CN(C)S(=O)(=O)c1ccc(-n2cccn2)cc1	·	i	i	·	·	·
Cc1cccc(C(=O)N[C@H](C(=O)Nc2ncc(C)s2)C(C)C)c1	-6.7%	16.4µM*	?	?	-16.1%	24.8%
COc1ccc(OCC(=O)OC(C)CN2CCCCC2)cc1 (stereo unspecified)	-17.7%	i	i	-92.5%	3.5%	0.8%
CCOC(=O)N1CCN(c2ccnc3cc(Cl)ccc23)CC1	-13.4%	i	i	17.2%	-11.0%	?
CC(C)c1ccccc1NC(=O)COC(=O)CCN1C(=O)/C(=C\C=C\c2ccccc2)SC1=S	2.51µM*	i	i	-3.2%	3.98µM*	9.0%
C/C(=N/NC(=O)c1ccc(C(C)(C)C)cc1)c1ccccn1	·	?	2.59µM*	?	·	?
CC1CN(C(=O)C2CCCC2)C(C)CN1C(=O)C1CCCC1 (stereo unspecified)	0.3%	10.3µM*	i	-2.0%	3.6%	1.0%
CCc1ccc(OCCOCC(O)CN2CCN(Cc3ccc(Cl)cc3)CC2)cc1 (stereo unspecified)	?	i	?	?	?	14.6µM*
C/C(=N\NC(=O)c1ccncc1)c1cccc(NC(=O)c2ccc(C(C)(C)C)cc2)c1	4.47µM*	i	i	13.5%	3.98µM*	19.4%
COC(=O)c1c(C)sc(-c2c(-c3ccc(F)cc3)[nH]c3[nH]c(=O)[nH]c(=O)c23)c1O	·	i	i	·	·	·
Cc1ccc(S(=O)(=O)N2CCN(c3ccnc4cc(Cl)ccc34)CC2)cc1	?	i	?	-18.7%	15.8µM*	13.1%
Cc1cccnc1CN1CCN(Cc2nc(C(c3ccccc3)c3ccccc3)no2)CC1	11.2µM*	i	i	?	-24.6%	?
CCOC(=O)NC(=S)c1ccc[nH]1	12.6µM*	i	i	-1.7%	?	-2.8%
Cc1nc2ccc(NS(=O)(=O)c3ccc(F)c(F)c3)cc2s1	·	i	i	-9.0%	·	?
SMILES	RORg inh	KB-V1 cytotox	KB-3-1 tox	SW480 rereplic	VP16 counter	MCF10A rereplic
COc1ccccc1C(=O)NCc1n[nH]c(=S)n1Cc1ccccc1	?	i	i	-6.3%	1.2%	-3.5%
COCCN(C(=S)Nc1ccc(C)cc1C)C(C)c1ccco1 (stereo unspecified)	14.1µM*	i	i	-1.8%	-96.2%	7.7%
Cn1c2c(c(=O)[nH]c1=O)C(c1cccc(O)c1)C1=C(N2)c2ccccc2C1=O (stereo unspecified)	-38.8%	i	16.4µM*	10.3µM*	-16.6%	?
CC(C)(C)C(=O)Nc1sc2c(c1-c1nc3ccccc3[nH]1)CCCC2	0.794µM*	i	i	1.7%	?	13µM*
CC(C)C[C@H](NC(=O)c1nc[nH]c1C(=O)N[C@@H](CC(C)C)C(=O)OCc1ccccc1)C(=O)OCc1ccccc1	7.08µM*	?	?	?	?	?
CCCn1c(=O)c(C(=O)NCCc2ccc(OC)c(OC)c2)c(O)c2ccccc21	11.2µM*	i	i	-4.0%	?	1.03µM*
COc1ccccc1N1CCN(CC(=O)c2c(C)[nH]c3ccccc23)CC1	19.7%	i	?	-0.3%	5.4%	?
CCOc1ccc(NC(=O)c2cccc(OC(=S)N3CCC(C)CC3)c2)cc1	-25.0%	18.4µM*	i	22.0%	1.3%	14.2%
COc1cnc(-c2ccccc2)nc1Oc1cccc(C)c1	33.3%	i	i	-3.1%	0.2%	?
CC(C)C(NC(=O)/C=C/c1cccc([N+](=O)[O-])c1)C(C)C	?	i	i	-1.1%	1.9%	?
COc1cc(C=NOC(=O)Nc2ccccc2)cc(OC)c1OC	·	i	i	-2.0%	·	-1.7%
Cc1ccc(C)c(NC2=NC3(CCCCC3)N=C(N)N2)c1	-26.2%	i	18.4µM*	-5.1%	-14.5%	3.3%
O=c1cc(-c2ccc(O)cc2)oc2c1ccc1ccccc12	·	i	i	11.3%	·	-1.5%
CC(Oc1cccc(Cl)c1)C(=O)Nc1nc(-c2ccccn2)cs1 (stereo unspecified)	·	i	?	6.51µM*	·	-11.4%
Cc1onc(-c2ccccc2Cl)c1C(=O)N1CCCCC1	-5.1%	i	i	-62.7%	14.4%	-1.7%
COc1cccc(CNc2ccc([N+](=O)[O-])cc2C)c1	-2.1%	14.6µM*	i	?	20.6%	1.1%
Cn1ncc2c(Nc3cccc(Cl)c3)nc(Nc3cccc(Cl)c3)nc21	0.2%	?	?	?	?	18.4µM*
COc1cc(C(=O)NCCOc2cc(C)cc(C)c2)cc(OC)c1OC	-11.9%	5.8µM*	4.61µM*	7.31µM*	-3.4%	20.6µM*
O=C(c1ccccc1)c1cccn1CC(=O)N1CCCCCC1	-4.7%	i	i	3.2%	2.4%	-0.7%
Cc1cc(C)c(C(=O)c2ccc(C(=O)N(C(C)C)C(C)C)cc2)c(C)c1	-13.0%	16.4µM*	?	5.8%	-13.3%	0.6%
Cc1ccsc1/C=C1\CCc2ccccc2C1=O	?	i	i	-0.2%	11.2µM*	21.1%
CCCCC[C@H](O)/C=C/C1=C(C/C=C\CCCC(=O)O)C(=O)CC1	-4.2%	·	·	·	-13.5%	·
COc1ccc(OCc2nc3ccccc3n2Cc2ccccc2Cl)cc1	·	i	i	·	·	·

Screens from PubChem.
